Results: the supplement of paper PMC3842684

Tests used:
[1] = system: P. falciparum NF54-pfs16-GFP early (I-III) stage gametocytes; assay: relative % inhibition of viable gametocyte number; higher = more gametocytocidal; conditions: stage: early (I-III) gametocyte, incubation 72 h
In short: (§1)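 Relative inhibition was normalised to in-plate vehicle and positive-control wells, with viable gametocytes defined on confocal images as elongated GFP objects whose MitoTracker Red signal exceeded a cut-off. NF54 pfs16-GFP gametocytes, magnet-isolated at early (I/IIa, day 2) or late (day 8) stage, were plated at 10% parasitaemia, 0.1% haematocrit with compound at 5 or 0.5 µM. Plates were incubated 72 h at 37°C, 5% CO2, 5% O2, then stained overnight.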

[2] = system: P. falciparum NF54-pfs16-GFP late (IV-V) stage gametocytes; assay: as above; conditions: stage: late (IV-V) gametocyte, incubation 72 h
In short: as §1

| SMILES | relative % inhibition ([1]; 0.5 µM) [%] | relative % inhibition ([1]; 5 µM) [%] | relative % inhibition ([2]; 0.5 µM) [%] | relative % inhibition ([2]; 5 µM) [%] |
| --- | --- | --- | --- | --- |
| Oc1ccc(Cl)cc1CNc1nc2ccccc2[nH]1 | 16.5 | 37.3 | -1.55 | 13.6 |
| O=C(Nc1cccc(C(F)(F)F)c1)c1cc(Cl)ccc1O | -0.916 | 104 | 15 | 30.1 |
| CN(C)c1ccc(C(O)(c2ccc(N(C)C)cc2)c2ccc(N(C)C)cc2)cc1 | 81.4 | -12.4 | 102 | 103 |
| FC(F)(F)c1cccc(Nc2nc3ccccc3nc2Nc2cccc(C(F)(F)F)c2)c1 | 96.8 | 102 | 105 | 103 |
| COc1cccc(Nc2nc(N)c3ccccc3n2)c1 | -16.5 | -5.49 | 7.14 | 1.59 |
| CCN(CC)CCNc1ccnc2cc(Cl)ccc12 | -1.61 | 100 | 18.2 | 14.7 |
| COc1ccc(CCN2CCC(CN(C)Cc3cnn(-c4ccccc4)c3)CC2)cc1 | 4.18 | 65.3 | 11.3 | -5.77 |
| c1ccc2cc3c(Nc4ccc(N5CCOCC5)cc4)ccnc3cc2c1 | -11.9 | 12.3 | 9.42 | 36.1 |
| O=C(Nc1ccc(F)c(Cl)c1)Nc1ccc(Cl)c(Cl)c1 | 6.15 | 98.2 | 18.8 | 30.3 |
| CN(C)c1ccc(-c2nc3cc(N)ccc3[nH]2)cc1 | -6.62 | 18.8 | -13.1 | -10.8 |
| COc1cccc(C(=O)NC(c2ccc(C)cc2)c2cc(Cl)c3cccnc3c2O)c1 (stereo unspecified) | 12.4 | 82.5 | 46.5 | 65.2 |
| COc1cc2c3cc1Oc1c(OC)c(OC)cc4c1C(Cc1ccc(O)c(c1)Oc1ccc(cc1)CC3N(C)CC2)N(C)CC4 (stereo unspecified) | 1.03 | 73.4 | -24.9 | 23.7 |
| CCN(CC)CCn1c(=N)n(CC(O)c2ccc(Cl)c(Cl)c2)c2ccccc21 (stereo unspecified) | 32.2 | 61.8 | 19.3 | 89.4 |
| Oc1ccccc1CN1CCN(C(c2ccccc2)c2ccccc2)CC1 | 13.3 | 98.5 | 28.3 | 78.5 |
| COc1ccc(C2N(C)c3ccccc3N2C)cc1 | 24.6 | 30.9 | 17.9 | -2.47 |
| CCOc1cc2c(cc1OCC)C(c1cc(C)c(O)c(C)c1)NCC2 (stereo unspecified) | 18.2 | 102 | 24.3 | 34.7 |
| Cn1c(=O)c2cc(C(=O)NCCCN3CCCCCC3)sc2c2ccccc21 | 13.6 | 27.4 | -1.01 | -0.0726 |
| COCCNC(=O)c1ccc(OC2CCN(Cc3ccc(F)c(F)c3)CC2)c(Cl)c1 | 7.61 | -0.414 | 14.2 | 39.9 |
| COc1cc(C(=O)ON=C(N)Cc2cccc3ccccc23)cc(OC)c1OC | -8.44 | 74.1 | 2 | 82.3 |
| CCOc1ccc(N2C(N)=NC(N)=NC2(C)C)cc1 | 3.66 | -20.1 | -17.5 | -10.7 |
| CCCCOc1ccc(C(=O)Nc2cc(C)on2)cc1 | 3 | 12.9 | -7.15 | 17.4 |
| CCOc1cc(Br)c(C(C)NC(=O)c2cccc(OC)c2)cc1OCC (stereo unspecified) | 9.37 | 46.2 | 11.2 | 42.6 |
| Clc1ccc2[nH]c3c(NCCCN4CCOCC4)ncnc3c2c1 | 61.4 | 97.5 | 12.4 | 17.7 |
| CCCC(c1nnnn1C1CCCCC1)N1CCN(C(=O)c2ccco2)CC1 (stereo unspecified) | 0.873 | -28.3 | -2.74 | 2.82 |
| Brc1ccc(Nc2nc3ccccc3nc2Nc2ccc(Br)cc2)cc1 | 38.5 | 103 | 55.2 | 102 |

| SMILES | relative % inhibition ([1]; 0.5 µM) [%] | relative % inhibition ([1]; 5 µM) [%] | relative % inhibition ([2]; 0.5 µM) [%] | relative % inhibition ([2]; 5 µM) [%] |
| --- | --- | --- | --- | --- |
| FC(F)(F)c1cccc(CNC2CCN(CCc3ccccc3)CC2)c1 | -2.89 | 82.2 | 1.32 | -17.4 |
| CCOc1ccccc1CNC(=O)C1c2ccccc2C(=O)N(CC(C)C)C1c1cccs1 (stereo unspecified) | 6.2 | 54.1 | -4.49 | -12.6 |
| COc1ccc2c(c1OC)C(=O)N1c3ccccc3N=C(c3ccc(C)cc3)CC21 (stereo unspecified) | 11.7 | 60.6 | -8.16 | 5.82 |
| CCOC(=O)c1cnc2c(C)cc(C)cc2c1Nc1ccc(OC)c(OC)c1 | 2.37 | 7.56 | -4.75 | 3.59 |
| CCOc1c(Br)cc(C2C(C(=O)OC)=CN(C)C=C2C(=O)OC)cc1OC | 17.4 | 88.4 | -1.2 | 68.1 |
| Clc1ccc2c(N3CCCC3)ccnc2c1 | 21.2 | 65.9 | 11.2 | -4.99 |
| OC(CNC1CCCCC1)Cn1c2ccccc2c2ccccc21 (stereo unspecified) | 14.8 | 66 | 49.9 | 104 |
| CN1CCN(c2c3c(c(C#N)c4nc5ccccc5n24)CCC3)CC1 | -35.3 | -26.5 | -1.94 | -8.14 |
| COc1ccc(-c2cc3c(SCC(=O)Nc4cc(C(F)(F)F)ccc4Cl)nccn3n2)cc1 | 14.5 | -14.1 | -14.3 | 3.88 |
| C=C(C)CCC(C)N1CCC(N2CCC(C(=O)NCCc3ccccc3)CC2)CC1 (stereo unspecified) | -2.27 | 49.4 | -12.5 | -42.7 |
| COc1nc(Nc2ccc(C(C)C)cc2)nc(OC)n1 | 24.9 | 0.105 | -0.358 | -10.9 |
| CC(=O)c1sc(NC(=O)Nc2ccc(C)cc2C)nc1C | 30.3 | 63.7 | -2.19 | -29.6 |
| CCN1CCN(Cc2ccc(NC(=O)c3cc4ccc5cccnc5c4[nH]3)cc2)CC1 | 21.1 | 59.1 | -6.9 | 3.45 |
| COc1ccc(-c2cc(=O)oc3c4c(ccc23)OCN(Cc2ccc(F)cc2)C4)cc1 | -4.17 | 73.2 | 25.1 | 34.8 |
| COc1ccc(C2Sc3ccccc3N=C3C2=C(O)c2ccccc23)cc1 (stereo unspecified) | 6.74 | 20.4 | 24 | 51.1 |
| CCc1ccc(Nc2cc(C)c3ccc(O)cc3n2)cc1 | 1.9 | 99.6 | 16.3 | 56.6 |
| O=C(Nc1ccc(-c2nc3cc(NC(=O)c4ccc(Cl)cc4)ccc3[nH]2)cc1)c1ccc(Cl)cc1 | 6.74 | 48.5 | -5.09 | 24.8 |
| CCCCCCc1cc2cc(-c3csc(C=Cc4ccccc4)n3)c(=O)oc2cc1O | 18.9 | 101 | 31.2 | 104 |
| CN(C)c1ccc(N2C(N)=NC(N)=NC2(C)C)cc1 | -7.59 | -3.16 | 20.3 | -8.27 |
| CC(C)=CCN1CCC(C(=O)Nc2ccc(-c3nc4ccccc4[nH]3)cc2)CC1 | 3.42 | 74.1 | 16.4 | -15.7 |
| CC1CN(C(=O)c2sc3ccccc3c2Cl)CC(C)O1 (stereo unspecified) | -11.1 | 1.13 | 6.08 | -5.12 |
| O=C(NC1CCN(Cc2ccccc2)CC1)c1cc2nc(-c3ccc(Cl)s3)cc(C(F)(F)F)n2n1 | 3.66 | -15.9 | 21.4 | 25 |
| CCCCc1c(C)nc2c(OC)cccc2c1O | 12.7 | -0.633 | 35.7 | 63.9 |
| COc1cc(OC)cc(N2C(=O)N(Cc3ccc(C(C)(C)C)cc3)c3ccccc3S2(=O)=O)c1 | 10 | 6.11 | 4.34 | 35.7 |
| COc1ccc2c(c1)C1(Nc3ccccc3-c3nc4ccccc4n31)C(=O)N2 (stereo unspecified) | 55.7 | 84.8 | 37.6 | 63.5 |

| SMILES | relative % inhibition ([1]; 0.5 µM) [%] | relative % inhibition ([1]; 5 µM) [%] | relative % inhibition ([2]; 0.5 µM) [%] | relative % inhibition ([2]; 5 µM) [%] |
| --- | --- | --- | --- | --- |
| OC(CNCC1CCCO1)Cn1c2ccc(Cl)cc2c2cc(Cl)ccc21 (stereo unspecified) | 16.5 | 31.6 | 45.5 | 75.6 |
| O=C(O)C1Cc2c([nH]c3ccccc23)C(c2ccc(Cl)cc2Cl)N1 (stereo unspecified) | -10.4 | -20.9 | 6.2 | 1.16 |
| Cc1ccc(C)c(-c2csc(Nc3ccc(C)c(C)c3)n2)c1 | 9.93 | -13.3 | 15.6 | 41.4 |
| CCOc1ccc(CCNC(=O)c2cccs2)cc1OCC | -1.74 | 30.1 | -6.65 | 16.1 |
| COc1cccc(C2(C)Nc3ccccc3-c3nc4ccccc4n32)c1 (stereo unspecified) | -5.06 | 5.7 | 27.8 | 16.2 |
| COc1ccc2nc(C)cc(Nc3ccccc3O)c2c1 | 6.33 | 20.9 | -7.14 | 18.4 |
| CC1(c2ccccc2)Nc2ccccc2-c2nc3ccccc3n21 (stereo unspecified) | 1.27 | 32.3 | 46.2 | 46.6 |
| O=C(NC1CCCC1)c1ccc(N2CCC(NCc3cccc(C(F)(F)F)c3)CC2)cc1 | 2.61 | 22.8 | 6.99 | 44.5 |
| CCCCc1c(CCC)c(=N)c2ccccc2n1C | 16.2 | -5.38 | 18.3 | -17.8 |
| Cc1cc(=O)oc2c1ccc1oc(C(=O)c3ccccc3)c(C)c12 | 8.22 | 5.4 | 17.2 | -4.53 |
| Cc1ccccc1OCCSc1nc2ccc(NC(=O)c3ccccc3)cc2s1 | 24.2 | 20.2 | 2.82 | 12.9 |
| OC1CCCCC1C1(NC(=S)Nc2ccccc2)CCCCC1 (stereo unspecified) | 2.55 | 71.5 | 33.8 | 90.8 |
| CCOc1cc2c(cc1OCC)C(c1cc(Cl)c(O)c(OCC)c1)NCC2 (stereo unspecified) | 8.41 | 94.7 | 29.4 | 18.2 |
| Cc1ccc(Nc2nc(-c3ccccn3)cs2)cc1 | 69.6 | 93.5 | 95.4 | 98.4 |
| CCN(CC)CCCNc1nc(-c2ccc(Cl)cc2)nc2ccccc12 | 11.6 | 96.5 | 13.1 | 23.5 |
| CCN(Cc1ccccc1)C1CCN(Cc2cc(Br)ccc2O)CC1 | 27.8 | 99 | 35.1 | 68.6 |
| O=C1CC(O)(C(F)(F)C(F)(F)F)Oc2ccccc21 (stereo unspecified) | 0.889 | 0.745 | -15.1 | 4.41 |
| CCN(CC)c1ccc(NC(=O)c2cccs2)cc1 | -1.58 | -23.9 | 16.7 | 43.6 |
| CC(C)(C)CC(C)(C)NCC(O)COc1ccc2c(c1)CCC2 (stereo unspecified) | -11.4 | 78.8 | 17.6 | 20.4 |
| Oc1ccc(-c2nc(-c3ccc4oc5ccc(-c6[nH]c(-c7ccc(O)cc7)nc6-c6ccccc6)cc5c4c3)c(-c3ccccc3)[nH]2)cc1 | 92.1 | 107 | 3.61 | 52.7 |
| CC(=O)c1ccc(NC(=O)CSc2nc(-c3ccccc3Cl)ns2)cc1 | 3.99 | 39.1 | 22.2 | 5.88 |
| Cc1cc(C=C2SC(=Nc3ccccc3)N(C3CCCC3)C2=O)c(C)n1-c1ccc(Cl)cc1 | 15 | 2.67 | -2.31 | 31.2 |
| Cc1cc(NCCN2CCCCC2)c2ccc3ccccc3c2n1 | 10.2 | 97.3 | 4.67 | 36.7 |
| CCCCN(CCCC)S(=O)(=O)c1ccc(NC(=O)c2ccco2)cc1 | 16.5 | 7.65 | 7.52 | 1 |
